Measurements published in the supplement of paper PMC6555819.

How the values were obtained:
Assay in all cases: PBM binding z-score (relative to random genomic background probes); higher = stronger binding; sequences stand for … in GC…GCGATTGACAGCGTAGAATGAAGG
[1] = test system: PPARg:RXRa DBDmut IVT, anti-RXR (DBD mutation: RXRa K156A/R161A, NR concentration 270 nM, RXRa partner concentration 90 nM)
How it was run: (§1)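 Antibodies against each partner of ligand-free nuclear receptor dimers (one per run) detected binding on custom Agilent 4×180K protein-binding microarrays after 1 h incubation. The double-stranded probes had 34-nt variable regions carrying direct-repeat seeds, single-nucleotide variants, half-site ablations and random human genomic background sequences. Binding z-scores, from regression-normalized fluorescence, use the random background probes as reference.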

[2] = test system: PPARg:RXRa IVT, anti-PPARg (NR concentration 270 nM, RXRa partner concentration 90 nM)
How it was run: as §1

[3] = test system: PPARg DBDmut:RXRa IVT, anti-PPARg (DBD mutation: PPARg1 K132A/R137A, NR concentration 270 nM, RXRa partner concentration 90 nM)
How it was run: as §1

[4] = test system: PPARg DBDmut IVT, anti-PPARg (DBD mutation: PPARg1 K132A/R137A, NR concentration 270 nM)
How it was run: as §1

[5] = test system: PPARg homodimer (NR concentration 180 nM)
How it was run: as §1

[6] = test system: PXR:RXRa (NR concentration 270 nM, RXRa partner concentration 90 nM)
How it was run: as §1

[7] = test system: PXR homodimer (NR concentration 270 nM)
How it was run: as §1

[8] = test system: RARa:RXR (NR concentration 270 nM, RXRa partner concentration 90 nM)
How it was run: as §1

[9] = test system: RARa homodimer (NR concentration 270 nM)
How it was run: as §1

[10] = test system: RARb:RXRa (NR concentration 270 nM, RXRa partner concentration 90 nM)
How it was run: as §1

[11] = test system: RARb homodimer (NR concentration 270 nM)
How it was run: as §1

[12] = test system: RARg:RXRa (NR concentration 270 nM, RXRa partner concentration 90 nM)
How it was run: as §1

[13] = test system: RARg homodimer (NR concentration 270 nM)
How it was run: as §1

[14] = test system: RXRa DBDmut IVT, anti-RXR (DBD mutation: RXRa K156A/R161A, NR concentration 90 nM)
How it was run: as §1

[15] = test system: RXRa homodimer (NR concentration 180 nM)
How it was run: as §1

[16] = test system: THRa:RXRa (NR concentration 90 nM, RXRa partner concentration 90 nM)
How it was run: as §1

[17] = test system: THRa homodimer (NR concentration 90 nM)
How it was run: as §1

[18] = test system: VDR homodimer (NR concentration 270 nM)
How it was run: as §1

Sequence	PBM binding z-score [1]	PBM binding z-score [2]	PBM binding z-score [3]	PBM binding z-score [4]	PBM binding z-score [5]	PBM binding z-score [6]	PBM binding z-score [7]	PBM binding z-score [8]	PBM binding z-score [9]	PBM binding z-score [10]	PBM binding z-score [11]	PBM binding z-score [12]	PBM binding z-score [13]	PBM binding z-score [14]	PBM binding z-score [15]	PBM binding z-score [16]	PBM binding z-score [17]	PBM binding z-score [18]
CAAACTAGGTCAAGTGGTCAAAGTCCGCTTCCCG	8.23	8.54	2.88	1.21	2.1	2.11	0.168	3	0.47	4.38	4.26	4.95	5.48	1.85	3.76	3.16	1.43	1.08
CCTACTGGGCCAAACGTCATTGATTCCAATGCTC	6.22	3.97	-0.542	-0.413	0.259	-0.508	-0.633	0.0892	-0.153	0.179	-0.184	-0.00983	-0.146	0.278	0.000676	-0.343	-0.264	-0.254
ATCTCTAGGGAAAGATAGTTCAGTGAATGCAAAT	0.0889	0.274	0.441	0.248	0.581	0.457	0.536	0.402	0.55	0.406	0.675	0.502	0.656	0.0504	0.0958	0.201	-0.33	0.635
GCAGACAGGTGAAACGCCGGTAACTCAGGGTGGC	0.72	0.227	-0.163	-1.53	-0.427	-0.468	-0.822	0.0984	-1.03	0.606	-0.057	0.644	0.166	-0.634	0.513	0.157	-0.511	-0.512
ATATGTAGGTTAAGGGTCATTTAGGTTGGTTCGC	7.27	7.94	3.6	3.31	3.63	5.37	2.03	5.61	2.42	3.61	4.09	4.79	3.29	2.35	6.16	3.72	1.76	3.97
CGTCAGAGTTCAACTAAGGTAACGTAAAGCACGC	0.228	1.32	0.422	0.416	2.24	5.76	6.21	4.1	1.3	4.73	3.58	5.39	6.02	4.87	5.49	5.18	1.68	4.58
CCTACTGGGTCAAGGTCATTGATCAGTCAAAGCA	6.45	7.7	0.76	0.202	2.56	5.07	2.3	4.8	0.915	4.73	4.88	5.77	5.74	2.59	5.72	4.24	3.31	4.04
CCTCACGGGTCACTGACAGGTTATAGCATTTGGA	1.77	2.15	-0.537	-0.176	1.89	3.33	0.0959	3.98	0.868	3.85	3.33	5.64	4.5	1.81	4.65	2.77	0.669	1.02
CGAACTAGGTCAAGGACAATGAATCTCCGCACGC	8.3	8.44	2.51	1.02	2.03	1.31	0.478	1.99	-0.186	3.99	3.13	3.87	4.64	1.52	2.78	3.12	2.15	0.633
GCTTACGGGTCAACGGTTATAGCATGAATAGAAT	4.03	4.42	2.69	0.764	1.62	3.16	0.0463	4.02	0.362	4.08	2.84	4.92	4.66	2.06	5.29	2.59	-0.0988	0.695
CCGAGTAGCTTATGGGGCATTCAGGCAACGGTGA	0.454	0.117	-1.42	-1.07	-0.422	-0.731	-0.54	-0.568	-0.432	-0.266	-0.2	-0.278	-0.43	0.0685	-0.245	-0.153	-0.655	-0.541
GCTAGTAGTTGAAAGGGCAACCGAATGATTCTCG	0.195	1.26	-0.638	-0.335	1.55	0.658	-0.0187	1.47	-1.01	1.88	1.73	1.22	0.96	0.488	1.47	0.474	-0.735	-0.34
GCTAGTTAGTCAGTAAAAGGTCACACACCGGTCG	0.245	2.45	0.12	0.0734	3.34	4.72	0.761	4.98	2.21	3.96	5.02	4.93	4.43	0.44	5.22	3.49	1.36	1.62
CTCGAAAGGTCGGGTGAGGTGAGTATACGGATAA	0.384	1.74	0.713	0.324	1.4	3.82	0.334	3.01	0.691	3.52	3.12	3.42	3.43	0.73	3.05	5.11	1.91	0.829
ACTTGCAGGCCAAGGGTCACTCAAGATTAGTCCG	2.34	4.29	0.459	-0.141	1.94	3.22	0.0748	3.99	0.96	3.6	4.01	4.38	3.9	0.954	4.47	2.89	0.244	1.36
